Rows were chosen to be rich in hits. Some 21% of all compounds tested hit in one or more screens of this group.
CHX counter: counter-screen for Shiga toxin inhibitors: cycloheximide protein synthesis inhibition. cell reporter, cycloheximide protein synthesis inhibition counterscreen. max response, %. hit rate 12% among 300,000; in the data active = max response mostly above about 13%, no sharp cut-off; inactive = mostly below about 14%; note: read at 38.3 µM for the half of the compounds with a filed dose; 0% is about no effect
Pf growth 48h: inhibits P. falciparum growth in the first generation, 48 h; P. falciparum luciferase growth in erythrocytes, 48 h; Potency, µM (highest dose often 28.7 µM), for inactives: top-dose activity change, negative = inhibition, actives largely listed as inhibitors; hit rate 5.9% among 310,000; AID 504832; note: potency is the fitted concentration of half-maximal effect; % is set by controls: 0 for no effect and ±100 for the full control effect
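A one-generation exposure of luciferase-tagged malaria parasites in RPMI 1640/Albumax erythrocyte culture, 37 C and 5% CO2. Inhibition is inferred from decreased luminescence after adding detection reagent.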
Shiga toxin inh: Shiga toxin inhibition; hit rate 9.2% among 290,000; Vero cells, Shiga toxin protein synthesis inhibition reporter; AID 2315; inhibition, % at 38.7 µM; in the data active = inhibition mostly above about 28%, no sharp cut-off; inactive = mostly below about 43%; note: 0% is about no effect
NS1 function inh: blocks influenza NS1 protein function. Potency, µM (series often up to 46.1 µM), for the others: at the highest dose activity, positive = more growth. hit rate 0.4% among 270,000; calls by dose curve; note: potency is the fitted concentration of half-maximal effect; actives are rising curves; nearly all actives have a fitted effect of over 50% in size
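Growth recovery, yeast-based: influenza A NS1 expressed in S. cerevisiae causes slow growth, and suppressors are detected by OD600. The parent strain without NS1 is used as positive control.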
Pf growth 96h: P. falciparum growth inhibition at 96 hour, primary screen for plastid delayed-death inhibitors. P. falciparum luciferase reporter growth, 96 h. Potency, µM (doses to about 28.7 µM), inactives show at the top dose activity change, negative = inhibition, usual class: inhibitors. hit rate 6.9% among 320,000. AID 504834; note: potency is the fitted concentration of half-maximal effect; % is set by controls: 0 for no effect and ±100 for the full control effect
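Compounds incubated with erythrocytes infected by luciferase-expressing P. falciparum (2% hematocrit, 0.05% parasitemia final) for 96 hours, 37 C in 5% CO2. Growth inhibition scored as decreased luciferase luminescence.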
SARS PLpro yeast: SARS-CoV PLP inhibition in yeast | S. cerevisiae expressing SARS-CoV PLpro, growth rescue | Potency, µM (highest dose often 32.9 µM), for inactives: top-dose activity, positive = growth rescue, usual class: activators | hit rate 0.19% among 330,000; calls by dose curve; note: potency is the fitted concentration of half-maximal effect; 0% is about no effect; nearly all actives have a fitted effect of over 55% in size
Active calls of the source: *; i = inactive; ? = inconclusive; nt = no result shown; [ ] = dose if it differs, or a comment. Unless noted, calls come from the whole dose curve; as a rule, active = well fitted inhibition curve with a large enough effect; inconclusive = small, poorly fitted or top-dose-only effect, or another doubt; inactive = no such curve, though single readings can be large or run the other way.

SMILES	CHX counter	Pf growth 48h	Shiga toxin inh	NS1 function inh	Pf growth 96h	SARS PLpro yeast
Cc1cc2nc3c(=O)[nH]c(=O)nc-3n(CC(O)C(O)C(O)COP(=O)(O)O)c2cc1C (stereo not given)	3	?	-9	nt	?	nt
Cc1ccc(C(=O)OCC(=O)c2c[nH]c3ccccc23)cc1	48*	90%	81*	10%	174%	-12%
COc1ccc(C(=O)NC2(C(F)(F)F)C(=O)Nc3c2c(=O)[nH]c(=O)n3CCc2ccc(OC)c(OC)c2)cc1 (stereo not given)	13	12%	-7	1%	103%	2%
CC(C)(C)c1ccc(OCC(=O)N2CCN(c3ccccn3)CC2)cc1	nt	?	nt	nt	?	-3%
O=C(NCc1cccnc1)c1cc(S(=O)(=O)N2CCCC2)c(Cl)cc1Cl	-3	2%	28	-1%	-10%	-2%
COc1ccc(CNC(=O)CN(C(=O)CCC(=O)Nc2nccs2)c2ccc(C)cc2)cc1	-1	?	24	13%	7.4µM*	2%
CCn1nc(C)c(C(=O)Nc2cc(Oc3cc(C)cc(C)c3)cc([N+](=O)[O-])c2)c1C	-1	?	-19	?	12µM*	-13%
C=CCCCCCCCCC(=O)N1CCN(c2cc3c(cc2F)c(=O)c(C(=O)O)cn3CC)CC1	1	?	3	-2%	?	1%
O=C(NC1CC1)C1CC(=O)N(c2ccc(F)cc2)C1 (stereo not given)	-6	8%	-5	4%	33%	1%
COc1ccc(-c2nn(Cc3ccccc3)cc2C(=O)N2CCN(c3ncccn3)CC2)cc1	nt	13µM*	nt	nt	?	-1%
CC(C)[C@H](N)c1cn([C@@H](CC(N)=O)C(=O)N2CCNCC2)nn1	nt	-20%	nt	nt	?	3%
CCOC(=O)C(=O)NN=C(c1ccccc1)c1ccccc1	-4	0%	9	3%	39%	0%
Cc1ccc(C2=NNC(C(O)C(O)C(O)CO)S2)cc1 (stereo not given)	57*	nt	61*	5%	93%	1%
C/C(=N/NC(=O)c1ccoc1C)c1cccc(NC(=O)C2CC2)c1	63*	40%	73*	-6%	22%	4%
NC1=NC[C@H](Cc2ccc(O)cc2)N1CC1CCCCC1	-2	5.9µM*	-6	-1%	2.6µM*	0%
COc1ccccc1CNC(=O)[C@@H]1CCCN1S(=O)(=O)c1ccc(C)cc1	-3	-16%	-6	nt	?	3%
CCOc1ccc(Br)cc1S(=O)(=O)NC1CCCC1	nt	?	nt	nt	8.3µM*	-5%
O=C(Nc1cnc2ccccn2c1=O)c1ccc(Cl)cc1Cl	44*	425%	96*	nt	i	-2%
CCN(CC)S(=O)(=O)c1ccc2c(c1)N(CC(=O)N1CCC(C(N)=O)CC1)C(=O)CO2	-1	-15%	-5	-1%	15%	-1%
CC(C)[C@H](NC(=O)C1CC(=O)N(c2ccc3c(c2)OCO3)C1)C(=O)NC1CCCC1 (stereo not given in full)	-4	22%	-14	-2%	22%	4%
COc1cccc(/C=N/Nc2ccc(C(=O)O)cc2)c1O	-12	-56%	-27	nt	-24%	-11%
CCC(=O)Nc1cc2c3c(c1)CCN3C(=O)CC2	-6	8%	-6	3%	21%	-6%
COc1ccc(CC(=O)OCC(=O)Nc2ccc(Br)cc2)cc1	-1	5%	-4	1%	40%	2%
COc1ccc(N=c2oc3c(OC)cccc3cc2C(=O)NCc2ccco2)c(OC)c1	23*	12%	60	?	-9%	-4%
CCOC(=O)C1CCCN(C/C(O)=C(\C#N)c2nc(-c3ccccc3)cs2)C1 (stereo not given)	8	28%	14	0%	13µM*	2%
SMILES	CHX counter	Pf growth 48h	Shiga toxin inh	NS1 function inh	Pf growth 96h	SARS PLpro yeast
O=C(O)CCn1c(SCCOc2ccccc2F)nc2ccccc21	18*	?	5	-1%	10µM*	2%
O=C(NCCc1nc2ccccc2[nH]1)c1ccc([N+](=O)[O-])cc1	-4	3%	-6	4%	23%	0%
COc1ccc(N2CC(C(=O)Nc3nnc(SCC(=O)NC4CCCC4)s3)CC2=O)cc1 (stereo not given)	8	-12%	8	7%	6.6µM*	4%
O=C(NNc1nc(=O)c2cccnc2s1)c1ccccc1O	23	?	30	nt	8%	12%
COC(=O)c1c(-c2ccccc2)csc1NC(=O)c1c(-c2ccccc2)noc1C	2	13µM*	11	17%	?	-1%
Cc1cc(C(=O)NCc2cccs2)ccc1[N+](=O)[O-]	14*	72%	7	-2%	-5%	-20%
CCOC(=O)c1cnn(-c2ccccc2)c1-n1cccc1C(=O)C(=O)Nc1ccccc1	21*	32%	43*	10%	29%	-7%
Cc1nc(C)c(-c2ccc(SCc3ccccc3C)nn2)s1	45*	26%	34*	0%	-7%	-11%
CCN(CC)CCNC(=O)c1ccc(NC(=O)c2cccc(S(=O)(=O)Nc3ccc(C)cc3)c2)cc1	3	0.37µM*	-6	nt	1.2µM*	-3%
O=C(Oc1oc(-c2ccco2)nc1C=Nc1ccccc1)c1ccoc1	17*	42%	21	-55%	nt	2%
COc1cc(OC)c2c(-c3ccccc3)cc(=O)oc2c1C(CC(=O)N1CCOCC1)c1ccc(N(C)C)cc1 (stereo not given)	14	7.4µM*	-12	-47%	?	1%
CS(=O)(=O)N(CC(=O)Nc1ccc2c(c1)OCCO2)Cc1ccc(Cl)cc1	22*	25%	33*	-11%	nt	5%
CCN1CCN(Cc2ccc(NC(=O)c3cc(NC(=O)N4CCNC4=O)cc(OC)c3)cc2C(F)(F)F)CC1	-4	5.2µM*	-4	1%	4.1µM*	1%
COc1ccc(NS(=O)(=O)c2cc(C(=O)NNC(=O)c3ccncc3)ccc2OC)c(OC)c1	nt	nt	nt	nt	nt	3%
COc1ccccc1NS(=O)(=O)c1cc(NC(=O)/C=C/c2cccs2)ccc1N1CCOCC1	-2	12µM*	-8	14µM*	?	9%
C/C(=N\Nc1ccc(C)c(Cl)c1)c1ccncc1	30*	?	39	-73%	?	-35%
CCN(CC)c1ccc(-c2nn3c(-c4ccccc4OC)nnc3s2)cc1	-1	2.6µM*	18	-69%	11%[5.75 µM]	-18%
Cc1[nH]c2ccccc2c1NC(=O)CN1CCN(c2cccc(C(F)(F)F)c2)CC1	7	?	-11	-131%	?	nt
CCc1ccc(NC(=S)NCc2ccccc2)cc1	34*	10%	142*	nt	?	3%
COc1ccc2[nH]c(C)c(CCNCc3cc(OC)c4c(c3)OCO4)c2c1	nt	7.4µM*	nt	nt	?	2%
CC(c1ccccc1)N1C(=O)OC(C)(C)C1(C)O (stereo not given)	nt	77%	nt	nt	15%	0%
COc1cc(C)c(S(=O)(=O)NCc2cccnc2)cc1C	-1	0%	-17	-2%	-11%	1%
C/C(=N\OCC(=O)NC12CC3CC(CC(C3)C1)C2)c1cc2ccccc2o1	18*	-20%	6	-20%	?	-72%
O=C(c1cc(COc2ccc(F)cc2Cl)on1)N1CCSCC1	62*	106%	67*	-45%	?	-3%
Clc1ccc(N2CCN(c3cnc4ccccc4n3)CC2)cc1	19*	60%	49*	11%	nt	4%
CCN(C(=O)c1cccc(NC(=O)c2ccccc2)c1)C1CCCCC1	1	-7%	39	-7%	?	-6%
